PK Bst: Pyruvate Kinase. purified pyruvate kinase, luminescence ATP production; ribose 5-phosphate activator present at AC10. Potency, µM. 1.2% of 51,000 active; in the data active = potency below about 11 µM; inconclusive = mostly about 12 µM to 25 µM;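 the screen sought inhibitors and activators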;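 note: scaled between full activation by ribose 5 phosphate and full inhibition by luteolin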
Casp7 inh: qHTS Assay for Allosteric/Competitive Inhibitors of Caspase-7; 0.02% of 75,000 active; AID 889, 2007; recombinant caspase-7, Ac-DEVD-AFC fluorescence rate; Potency, µM (highest dose often 57.5 µM), inactives show top-dose activity change, negative = inhibition, actives largely listed as inhibitors; active = well fitted inhibition curve with a large enough effect in the main read-out, with a control signal flat, not every such curve was filed as active; inconclusive = small, poorly fitted or top-dose-only effect, or a change in a side signal; note: % of control where 0% means no effect
Tau filament bind: qHTS Assay for Tau Filament Binding; 2% of 71,000 active; Microtubule-associated protein tau (Homo sapiens), P10636; recombinant tau filaments, thioflavin S fluorescence, 15 h; filaments grown with octadecylsulfate alongside compound; Potency, µM (highest dose often 57.1 µM), for inactives: top-dose activity change, negative = inhibition;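 note: % is set by controls: 0 for no effect and ±100 for the full control effect; actives lower thioflavin S fluorescence by blocking filaments or displacing dye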
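Quantitative HTS: thioflavine S signal from ODS-induced tau filaments, excited at 450 nm, emission 510 nm. Conditions: 1 uM tau, 30 uM ODS, 15 h at 37 C, pH 7.4.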
Luciferase inh: qHTS Assay for Inhibitors of Firefly Luciferase; purified firefly luciferase, luminescence, 8 min; Potency, µM (titrated, usually from 57.1 µM), without a hit: at the highest dose activity change, negative = inhibition, most hits filed as inhibitors; 2.2% of 72,000 active; AID 411, 2009; note: % is set by controls: 0 for no effect and ±100 for the full control effect; nearly all actives have a fitted effect of over 40% in size
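qHTS concentration-response profiling: light output of P. pyralis luciferase with luciferin and 10 uM ATP, imidazole buffer pH 7.2. Read by luminescence after 8-min room-temperature incubation.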
Casp1 inh: qHTS Assay for Allosteric/Competitive Inhibitors of Caspase-1 | P29466 | Caspase-1 enzyme, Ac-WEHD-AFC fluorogenic rate | Potency, µM (series often up to 57.5 µM), for inactives: at the highest dose activity change, negative = inhibition, usual class: inhibitors | 0.03% of 75,000 active | AID 900, 2007;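 note: plate controls were vehicle for no effect and no substrate for full effect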
Target sequence (P29466 120-297 limits assumed): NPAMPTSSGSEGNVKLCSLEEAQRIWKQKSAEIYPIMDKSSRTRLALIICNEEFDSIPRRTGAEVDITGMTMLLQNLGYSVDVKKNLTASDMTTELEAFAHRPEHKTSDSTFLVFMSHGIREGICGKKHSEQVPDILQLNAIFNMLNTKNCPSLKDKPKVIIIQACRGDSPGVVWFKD
Target sequence (P29466 317-404 limits assumed): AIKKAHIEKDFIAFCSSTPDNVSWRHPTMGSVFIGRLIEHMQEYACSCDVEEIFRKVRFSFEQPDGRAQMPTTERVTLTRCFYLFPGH
Numbers without * were called inactive; [ ] = remark or other dose. The list is not random: actives were taken first. Their share in the collection is about 4%. Unless noted, calls come from the whole dose curve; as a rule, active = well fitted curve in the direction sought with a large enough effect; inconclusive = small, poorly fitted or top-dose-only effect, or another doubt; inactive = no such curve, though single readings can be large; an effect the other way counts as inactive or inconclusive. Potency is the fitted concentration of half-maximal effect.

For O=C1c2ccccc2-c2ccc(N(Cc3ccc(Br)cc3)Cc3ccc(Br)cc3)cc21 the results were Casp7 inh -2%[11.5 µM], Tau filament bind 0.63µM*, Luciferase inh 0%[11.4 µM] and Casp1 inh 1%[11.5 µM].
COc1cccc(CNc2ccc(N3CCCCC3)cc2)c1OC was read as PK Bst >57, Casp7 inh -3%, Tau filament bind 7.9µM*, Luciferase inh inconclusive and Casp1 inh -5%.
`COC1=CC(C)C2CC3OC(=O)CC4C(C)=C(OC)C(=O)C([C@]2(C)C1=O)[C@]34C` (some centres undefined) gave Casp7 inh 0% and Casp1 inh 2%.
`NCC1O[C@@H](O[C@H]2C(O)C(O[C@@H]3C(O[C@H]4OC(CO)C(O)C(O)C4N)C(N)CC(N)[C@H]3O)O[C@@H]2CO)C(N)C(O)C1O` (some centres undefined) gave Casp7 inh 0% and Casp1 inh -2%.
For O=C(c1cnccn1)N1CCC2(CCCN(Cc3ccncc3)C2)CC1 the results were Casp7 inh 1%, Tau filament bind 57%, Luciferase inh -1%[11.4 µM] and Casp1 inh -3%.
COc1ccccc1Cn1c2nc3ccccc3nc2c2c(=O)n(CC(C)C)cnc21 was read as PK Bst >26 and Luciferase inh 2%[25.5 µM].
For COc1ccc(C2=C(N)c3ccccc3C2=O)cc1 the results were Casp7 inh -1%, Tau filament bind inconclusive, Luciferase inh 13µM* and Casp1 inh -1%.
`Cc1c(C(=O)Nc2nnc(C(F)(F)F)s2)oc2ccccc12` gave Casp7 inh 1% and Casp1 inh -2%.
O=C(OCc1nnc(-c2ccc(Cl)cc2)o1)c1ccc(=O)n(Cc2ccccc2)n1 was read as PK Bst 9.8*, Casp7 inh -10%, Tau filament bind -8%, Luciferase inh -1% and Casp1 inh -3%.
Screening COCC(=O)Nc1nc2ccc(C)cc2s1 returned PK Bst inactive, Casp7 inh 0%, Tau filament bind 2%, Luciferase inh 20µM* and Casp1 inh -2%.
`CCCn1c(-c2ccc(F)cc2)nc2c(NC3CCN(Cc4ccccc4)CC3)nc(C)nc21` gave Casp7 inh -2%, Tau filament bind 151% and Casp1 inh 1%.
OC(c1ccc2c(c1)OCO2)c1nccc2ccccc12 (centres undefined) was read as Casp7 inh 2%[0.00368 µM], Tau filament bind 3%, Luciferase inh 6% and Casp1 inh 0%.
Screening CCOC(=O)c1ccc(NC(=O)c2ccc3c(c2)OCO3)cc1 returned PK Bst >57, Casp7 inh 0%, Tau filament bind 12%, Luciferase inh -14% and Casp1 inh 2%.
For O=C(O)CCCNc1cc(N2CCC3(CC2)OCCO3)c2noc3c2c1C(=O)c1ccccc1-3 the results were PK Bst inactive, Casp7 inh -13%, Tau filament bind 16µM*, Luciferase inh 25µM* and Casp1 inh inconclusive.
CN(C)S(=O)(=O)N1CCN(S(=O)(=O)c2ccc(F)cc2)CC1 was read as PK Bst >57, Casp7 inh 0%, Tau filament bind 9%, Luciferase inh 0% and Casp1 inh 3%.
For O=C(O)CCc1nc2ccccc2[nH]1 the results were Casp7 inh 0%[11.5 µM], Tau filament bind 2%[11.4 µM], Luciferase inh 1%[11.4 µM] and Casp1 inh 2%[11.5 µM].
For Cc1ccc(C(=O)Nc2ccc3c(c2)OCO3)o1 the results were Casp7 inh -2%, Tau filament bind 20µM*, Luciferase inh 13µM* and Casp1 inh -2%.
Screening O=C(Nc1ccccc1)C1CC2CCCC(C1)C2=O (centres undefined) returned PK Bst >57, Casp7 inh 0%, Tau filament bind -2%, Luciferase inh 7% and Casp1 inh 0%.
Screening CC(C)CNS(=O)(=O)c1ccc(CCC(=O)N2CCN(Cc3ccc4c(c3)OCO4)CC2)cc1 returned PK Bst 2.8*, Casp7 inh 0%, Tau filament bind 40%, Luciferase inh 2% and Casp1 inh -1%.
COC(OC)[C@@H](C)[C@H](OC)[C@@H](C)[C@H](OC)c1ccccc1 was read as Casp7 inh 1%[11.5 µM], Luciferase inh -1%[11.4 µM] and Casp1 inh -1%[11.5 µM].

Screening data as filed in PubChem BioAssay.
